# Source: the supplement of paper PMC10849652
# The full data set covers some 8,800 targets. This sample favours those with a hit. About 0.5% of all pairs of compound and target were hits. Unmarked numbers belong to inactive results.
# Assays:
# Experiment in all cases: log2 fold change, soluble protein after heating vs DMSO (PISA); higher = thermal stabilisation; K562 lysate, 10 uM; active = over 0.2 and 3.5 SD of the protein, either way, in both replicates (recomputed)
# [1] = compound: CCCS(=O)(=O)Nc1ccc(F)c(C(=O)c2c[nH]c3ncc(-c4ccc(Cl)cc4)cc23)c1F [vemurafenib]
# Outline: (§1)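 A 30 min treatment with 10 μM compound was applied to crude K562 extract at 1 mg/mL protein in PBS pH 7.4 with 1 mM MgCl2. Heating for 3 min spanned 48°C-58°C, after which aliquots were pooled, adjusted to 0.5% NP-40 at 4°C and spun at 21,000xg for 90 min. TMTpro 16plex LC-MS/MS of the supernatant, with channel sums equalised, gave values recorded as log-two fold change in thermal stability against solvent controls, from duplicates.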
# [2] = compound: CCCS(=O)(=O)Nc1ccc(F)c(C(=O)c2c[nH]c3ncc(Cl)cc23)c1F
# Outline: as §1
# [3] = compound: CCN(CCCOc1ccc2c(Nc3cc(CC(=O)Nc4cccc(F)c4)[nH]n3)ncnc2c1)CCOP(=O)(O)O [barasertib]
# Outline: as §1
# [4] = compound: CC[C@@H]1C(=O)N(C)c2cnc(Nc3ccc(C(=O)NC4CCN(C)CC4)cc3OC)nc2N1C1CCCC1
# Outline: as §1
# [5] = compound: CC[C@@H]1C(=O)N(C)c2cnc(Nc3ccc(C(=O)N[C@H]4CC[C@H](N5CCN(CC6CC6)CC5)CC4)cc3OC)nc2N1C(C)C [volasertib]
# Outline: as §1
# [6] = compound: CCn1c(C(=O)N(C2CC2)C2CC2)cc2c3c(ncn3C)c(Nc3cc(C)n(C)n3)nc21
# Outline: as §1
# [7] = compound: CCn1cc(-c2ccnc3[nH]c(-c4cccc(CN(C)C)c4)cc23)c(-c2ccc(NC(=O)N(C)C)cc2)n1
# Outline: as §1
# [8] = compound: CN1CCC(CNc2ccc3ncc(-c4cccc(OC(F)(F)F)c4)n3n2)CC1
# Outline: as §1
# [9] = compound: CN1CCN(CCOc2cc(OC3CCOCC3)c3c(Nc4c(Cl)ccc5c4OCO5)ncnc3c2)CC1 [saracatinib]
# Outline: as §1
# [10] = compound: CN1CCN(c2nc(C3=C(c4c[nH]c5ccccc45)C(=O)NC3=O)c3ccccc3n2)CC1 [sotrastaurin]
# Outline: as §1
# Sequence of UniProt Q8NE86 (Q8NE86 whole entry, looked up): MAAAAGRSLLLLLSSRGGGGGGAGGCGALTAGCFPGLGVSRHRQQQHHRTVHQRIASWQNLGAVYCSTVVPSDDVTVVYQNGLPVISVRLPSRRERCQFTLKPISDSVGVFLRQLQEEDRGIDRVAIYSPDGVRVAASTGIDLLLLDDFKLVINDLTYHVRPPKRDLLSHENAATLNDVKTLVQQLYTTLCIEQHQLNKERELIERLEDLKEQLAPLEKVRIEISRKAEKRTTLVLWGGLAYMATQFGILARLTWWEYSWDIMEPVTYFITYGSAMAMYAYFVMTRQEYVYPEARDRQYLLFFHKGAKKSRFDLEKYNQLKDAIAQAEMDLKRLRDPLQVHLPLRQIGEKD
# Sequence of UniProt Q00013 (Q00013 whole entry, looked up): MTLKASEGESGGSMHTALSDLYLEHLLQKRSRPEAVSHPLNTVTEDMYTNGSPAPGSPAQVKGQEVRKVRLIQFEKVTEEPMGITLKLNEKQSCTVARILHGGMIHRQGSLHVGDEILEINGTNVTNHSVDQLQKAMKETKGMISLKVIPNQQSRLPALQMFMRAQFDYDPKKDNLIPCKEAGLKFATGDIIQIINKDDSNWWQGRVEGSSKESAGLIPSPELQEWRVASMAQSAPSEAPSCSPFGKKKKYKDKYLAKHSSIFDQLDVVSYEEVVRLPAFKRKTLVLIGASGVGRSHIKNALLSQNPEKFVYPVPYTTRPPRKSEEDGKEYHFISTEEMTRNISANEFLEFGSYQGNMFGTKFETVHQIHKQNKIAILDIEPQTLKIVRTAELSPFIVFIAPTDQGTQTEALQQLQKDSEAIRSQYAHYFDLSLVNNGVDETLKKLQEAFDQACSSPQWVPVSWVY
# Sequence of UniProt Q14739 (Q14739 whole entry, looked up): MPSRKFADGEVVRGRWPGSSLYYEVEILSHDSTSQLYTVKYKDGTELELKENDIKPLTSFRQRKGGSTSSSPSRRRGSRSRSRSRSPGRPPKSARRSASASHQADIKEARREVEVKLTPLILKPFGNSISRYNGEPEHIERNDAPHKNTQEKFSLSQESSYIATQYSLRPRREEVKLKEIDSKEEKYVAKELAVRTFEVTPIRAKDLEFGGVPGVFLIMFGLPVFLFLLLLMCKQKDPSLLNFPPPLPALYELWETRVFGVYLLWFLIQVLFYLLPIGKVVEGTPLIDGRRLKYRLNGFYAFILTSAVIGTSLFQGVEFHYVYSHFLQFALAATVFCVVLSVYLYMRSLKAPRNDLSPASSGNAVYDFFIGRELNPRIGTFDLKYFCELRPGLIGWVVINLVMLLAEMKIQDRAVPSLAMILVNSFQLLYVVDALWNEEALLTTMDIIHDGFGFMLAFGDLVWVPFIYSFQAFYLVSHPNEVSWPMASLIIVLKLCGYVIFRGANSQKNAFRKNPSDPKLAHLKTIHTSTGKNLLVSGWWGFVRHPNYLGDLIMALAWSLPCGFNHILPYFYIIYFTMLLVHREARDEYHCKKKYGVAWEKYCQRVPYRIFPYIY
# Sequence of UniProt Q14807 (Q14807 whole entry, looked up): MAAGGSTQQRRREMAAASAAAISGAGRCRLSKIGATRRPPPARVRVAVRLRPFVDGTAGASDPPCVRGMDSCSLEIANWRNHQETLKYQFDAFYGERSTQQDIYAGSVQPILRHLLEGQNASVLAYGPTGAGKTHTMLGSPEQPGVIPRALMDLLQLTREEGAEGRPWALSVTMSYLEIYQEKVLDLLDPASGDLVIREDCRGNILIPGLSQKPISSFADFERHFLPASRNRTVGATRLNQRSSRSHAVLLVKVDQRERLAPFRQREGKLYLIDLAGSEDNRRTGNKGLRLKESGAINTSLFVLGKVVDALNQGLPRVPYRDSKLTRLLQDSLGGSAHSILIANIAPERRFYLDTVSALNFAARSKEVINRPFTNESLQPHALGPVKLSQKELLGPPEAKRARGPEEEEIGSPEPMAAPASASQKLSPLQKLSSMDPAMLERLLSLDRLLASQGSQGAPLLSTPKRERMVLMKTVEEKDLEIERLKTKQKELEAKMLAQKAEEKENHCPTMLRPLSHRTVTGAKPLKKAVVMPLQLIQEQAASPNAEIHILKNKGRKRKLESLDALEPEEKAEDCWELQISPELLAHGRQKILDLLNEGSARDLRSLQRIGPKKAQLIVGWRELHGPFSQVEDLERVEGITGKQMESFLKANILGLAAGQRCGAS
# Sequence of UniProt Q8IYU8 (Q8IYU8 whole entry, looked up): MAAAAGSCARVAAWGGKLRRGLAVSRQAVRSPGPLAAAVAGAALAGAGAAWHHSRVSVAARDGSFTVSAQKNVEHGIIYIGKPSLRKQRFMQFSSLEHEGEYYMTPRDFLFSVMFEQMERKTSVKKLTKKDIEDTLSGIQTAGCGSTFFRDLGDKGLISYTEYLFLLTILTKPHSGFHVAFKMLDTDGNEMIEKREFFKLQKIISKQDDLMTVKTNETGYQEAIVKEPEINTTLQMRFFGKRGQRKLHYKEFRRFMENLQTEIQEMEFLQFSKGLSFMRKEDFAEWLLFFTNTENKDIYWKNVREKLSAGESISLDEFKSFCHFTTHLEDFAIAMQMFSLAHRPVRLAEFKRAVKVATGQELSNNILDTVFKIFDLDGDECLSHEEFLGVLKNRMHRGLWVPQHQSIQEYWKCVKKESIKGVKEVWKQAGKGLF
# Sequence of UniProt Q96RQ3 (Q96RQ3 whole entry, looked up): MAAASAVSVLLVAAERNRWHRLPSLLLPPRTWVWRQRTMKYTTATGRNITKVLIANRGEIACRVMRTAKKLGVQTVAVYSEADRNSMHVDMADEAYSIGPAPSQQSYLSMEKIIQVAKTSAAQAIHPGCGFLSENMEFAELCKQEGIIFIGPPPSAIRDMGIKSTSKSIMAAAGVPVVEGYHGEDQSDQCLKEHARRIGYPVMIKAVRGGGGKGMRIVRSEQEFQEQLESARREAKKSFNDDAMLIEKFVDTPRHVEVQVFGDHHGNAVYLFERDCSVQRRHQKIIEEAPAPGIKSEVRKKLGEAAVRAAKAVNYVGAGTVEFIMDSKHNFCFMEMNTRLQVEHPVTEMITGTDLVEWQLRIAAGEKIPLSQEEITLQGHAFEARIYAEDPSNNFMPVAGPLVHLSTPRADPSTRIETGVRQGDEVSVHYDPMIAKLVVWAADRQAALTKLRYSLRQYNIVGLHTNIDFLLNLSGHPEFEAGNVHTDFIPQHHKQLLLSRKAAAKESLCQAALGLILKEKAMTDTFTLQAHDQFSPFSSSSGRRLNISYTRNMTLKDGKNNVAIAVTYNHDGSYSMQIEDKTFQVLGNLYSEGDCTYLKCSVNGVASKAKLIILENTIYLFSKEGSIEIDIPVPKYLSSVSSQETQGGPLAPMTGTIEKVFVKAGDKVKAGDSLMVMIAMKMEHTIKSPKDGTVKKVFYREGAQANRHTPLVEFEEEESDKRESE
# Sequence of UniProt Q9NX58 (Q9NX58 whole entry, looked up): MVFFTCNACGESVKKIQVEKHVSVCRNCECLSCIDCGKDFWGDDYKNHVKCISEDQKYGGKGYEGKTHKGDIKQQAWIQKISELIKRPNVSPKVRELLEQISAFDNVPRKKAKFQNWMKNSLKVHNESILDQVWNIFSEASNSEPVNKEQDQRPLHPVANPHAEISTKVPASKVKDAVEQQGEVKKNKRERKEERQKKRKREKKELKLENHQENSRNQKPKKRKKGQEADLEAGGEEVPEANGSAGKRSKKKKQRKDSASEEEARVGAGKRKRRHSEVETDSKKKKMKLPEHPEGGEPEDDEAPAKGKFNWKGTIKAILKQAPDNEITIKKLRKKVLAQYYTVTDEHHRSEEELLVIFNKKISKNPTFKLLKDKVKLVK
# Sequence of UniProt P27448 (P27448 whole entry, looked up): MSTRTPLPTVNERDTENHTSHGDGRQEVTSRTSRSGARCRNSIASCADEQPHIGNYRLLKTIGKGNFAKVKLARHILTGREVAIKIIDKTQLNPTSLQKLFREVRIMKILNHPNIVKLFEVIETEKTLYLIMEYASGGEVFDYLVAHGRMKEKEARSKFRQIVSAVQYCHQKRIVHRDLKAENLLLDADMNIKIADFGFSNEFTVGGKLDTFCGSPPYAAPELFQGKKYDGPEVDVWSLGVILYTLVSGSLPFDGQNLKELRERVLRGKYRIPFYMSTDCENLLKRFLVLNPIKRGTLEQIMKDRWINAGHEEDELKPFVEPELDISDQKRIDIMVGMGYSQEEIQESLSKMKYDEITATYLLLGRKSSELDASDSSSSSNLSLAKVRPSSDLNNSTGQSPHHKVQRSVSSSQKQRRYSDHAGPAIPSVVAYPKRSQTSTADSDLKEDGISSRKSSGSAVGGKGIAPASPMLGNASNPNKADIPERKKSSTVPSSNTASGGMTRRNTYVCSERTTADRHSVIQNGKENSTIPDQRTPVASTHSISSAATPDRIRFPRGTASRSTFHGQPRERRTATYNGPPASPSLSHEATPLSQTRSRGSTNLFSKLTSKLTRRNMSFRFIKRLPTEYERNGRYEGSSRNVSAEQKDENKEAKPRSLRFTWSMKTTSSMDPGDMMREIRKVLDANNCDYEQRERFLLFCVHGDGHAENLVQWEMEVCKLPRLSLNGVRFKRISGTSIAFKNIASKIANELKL
# Sequence of UniProt Q68D91 (Q68D91 whole entry, looked up): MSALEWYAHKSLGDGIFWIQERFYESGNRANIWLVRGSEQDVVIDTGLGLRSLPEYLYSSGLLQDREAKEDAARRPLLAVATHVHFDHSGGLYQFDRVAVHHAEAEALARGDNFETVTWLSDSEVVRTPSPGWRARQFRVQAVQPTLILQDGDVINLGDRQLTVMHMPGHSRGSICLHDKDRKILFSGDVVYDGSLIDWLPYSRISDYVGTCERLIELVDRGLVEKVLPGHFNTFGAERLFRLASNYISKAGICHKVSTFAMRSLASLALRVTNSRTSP
# Sequence of UniProt Q14657 (Q14657 whole entry, looked up): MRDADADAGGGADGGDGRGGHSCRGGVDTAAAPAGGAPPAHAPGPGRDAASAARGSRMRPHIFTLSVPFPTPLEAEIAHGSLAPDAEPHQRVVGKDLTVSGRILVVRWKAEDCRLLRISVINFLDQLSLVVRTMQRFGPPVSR
# Sequence of UniProt Q16553 (Q16553 whole entry, looked up): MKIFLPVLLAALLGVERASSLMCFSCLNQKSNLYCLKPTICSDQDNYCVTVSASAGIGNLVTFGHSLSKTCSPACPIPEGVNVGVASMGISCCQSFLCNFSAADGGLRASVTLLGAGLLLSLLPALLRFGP
Target,log2 fold change [1],log2 fold change [2],log2 fold change [3],log2 fold change [4],log2 fold change [5],log2 fold change [6],log2 fold change [7],log2 fold change [8],log2 fold change [9],log2 fold change [10]
LYSMD3 (UniProt Q7Z3D4),0.025,-0.05,-0.003,0.074,0.056,-0.013,-0.094,0.235,0.056,0.002
MAPKAPK3 (UniProt Q16644),-0.02,-0.018,0.015,-0.145,0.002,0.028,-0.001,-0.067,0.003,-0.014
MRPL10 isoform 2 (UniProt Q7Z7H8),0.027,0.033,0.132,0.03,-0.037,-0.063,0.075,-0.032,-0.005,0.068
KLC4 isoform 3 (UniProt Q9NSK0),-0.038,0.02,-0.008,0.038,-0.029,0.052,0.011,-0.018,-0.012,0.003
MAT2B (UniProt Q9NZL9),0.036,0.016,0.001,-0.019,-0.006,-0.015,0.13,0,-0.018,0.013
MAPK8 isoform 3 (UniProt P45983),0.06,0.022,0.007,-0.123,-0.02,-0.005,0.013,0.055,0.027,0.01
MBLAC2 (UniProt Q68D91),-0.069,-0.006,0.013,-0.042,0.002,0.008,0.036,0.078,-0.042,0.016
MARK3 (UniProt P27448),-0.003,0.036,-0.001,0.038,0.042,0.005,-0.114,-0.237,-0.015,-0.228
MCU (UniProt Q8NE86),0.011,0.017,0.077,-0.085,-0.033,-0.049,-0.062,-0.099,0.04,0.017
MRPL46 (UniProt Q9H2W6),0.058,-0.001,-0.015,0.115,0.044,0.064,0.523 (active),-0.029,0.024,0.032
METTL7A (UniProt Q9H8H3),-0.08,0.056,-0.123,-0.022,0.226,-0.018,0.014,0.081,-0.028,-0.028
LAGE3 (UniProt Q14657),0.016,0.004,0.128,-0.032,0.005,0.058,-0.024,-0.003,0.019,-0.024
LBR (UniProt Q14739),0.012,0.008,0.041,0.014,0.156,0.052,0.117,-0.22,0.064,0.048
KIF22 (UniProt Q14807),-0.043,-0.049,0.009,0.088,0.075,-0.189,-0.157,0.308,0.036,-0.084
KIF2C (UniProt Q99661),0.01,0.004,0.008,-0.058,-0.023,0.016,0.006,-0.015,-0.015,0.02
MICU2 (UniProt Q8IYU8),-0.061,0.043,0.109,-0.023,0,-0.036,0.013,-0.101,0.021,0.126
MPP1 (UniProt Q00013),0.014,-0.005,-0.014,0.001,-0.029,-0.011,-0.008,-0.034,-0.001,-0.007
KNL1 (UniProt Q8NG31),-0.031,0.064,0.011,-0.015,-0.044,-0.012,0.015,0,0.006,0.025
LAMP1 (UniProt P11279),-0.009,0.02,0.001,0.059,0.056,-0.097,-0.508 (active),0.24,0.018,0.022
MARK1 (UniProt Q9P0L2),-0.006,0.064,-0.038,-0.045,-0.019,-0.018,-0.06,-0.241,0.021,-0.17
KIF11 (UniProt P52732),-0.027,0.003,0.023,-0.011,-0.024,0.025,-0.055,0.018,0.023,0.026
MORF4L1 isoform 2 (UniProt Q9UBU8),0.034,-0.017,0.007,0.016,0,-0.005,-0.036,0.131,0.038,0.019
LLGL1 (UniProt Q15334),0.06,-0.052,-0.014,-0.057,0.02,-0.038,0.033,-0.008,-0.097,0.168
LYAR (UniProt Q9NX58),0.011,0.005,-0.024,0.005,0.003,-0.027,0.312 (active),-0.128,0.028,-0.039
MECR (UniProt Q9BV79),0.055,0.035,0.008,-0.05,-0.008,0.004,-0.043,0.023,0.095,-0.007
MCCC1 (UniProt Q96RQ3),0.065,0.009,0.015,0.005,-0.034,-0.025,0.139,-0.059,0.028,0.054
LRPPRC (UniProt P42704),0.032,0.024,0.101,-0.141,-0.072,0.076,0.033,-0.087,0.045,0.005
LY6E (UniProt Q16553),0.068,0.026,-0.02,-0.055,0.022,–,-1.86 (active),0.533,–,–
MACO1 (UniProt Q8N5G2),-0.114,-0.003,-0.063,0.296 (active),-0.009,0.025,0.113,-0.037,0.064,-0.01
MAP4 isoform 5 (UniProt P27816),-0.019,-0.035,-0.038,0.069,0.044,-0.266,–,–,0.041,-0.04
